Values without a mark were called inactive. Results filed as inconclusive are left out. A call without a number means that no potency is given here. Active and inactive are the calls of the source. Unless noted, calls follow the shape of the dose curve; as a rule, active = well fitted curve in the direction sought with a large enough effect in the repeat runs; inconclusive = weak or mixed curves; inactive = no such curve, though single readings can be large; an effect the other way counts as inactive or inconclusive.
Experiments:
[1] = qHTS RealTime-Glo MT Cell Viability Assay in HEK293 cells - 0 hour (AID 1224880); also: top concentration of the series differs between compounds; nearly all actives have a fitted effect of over 45% in size
Outline: (§1)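 Measured as luminescence from the same continuously cultured HEK293 wells at successive time points (0, 8, 16, 24, 32, 40 h) after compound addition. Reagent present from seeding; dosing at 5 h; incubation 37 C.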

[2] = A CellTox Green Cytotoxicity Assay to monitor cytotoxicity in HEK293 cells - 32 hour (AID 1224881); also: nearly all actives have a fitted effect of over 40% in size
Outline: (§2)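 Homogeneous no-lysis format: HEK293 cell suspension mixed with CellTox Green reagent, seeded, incubated 5 h at 37 C/5% CO2, then dosed by pintool with compound in DMSO.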

[3] = A CellTox Green Cytotoxicity Assay to monitor cytotoxicity in HEK293 cells - 8 hour (AID 1224884); also: nearly all actives have a fitted effect of over 35% in size
Outline: as §2

[4] = qHTS RealTime-Glo MT Cell Viability Assay in HepG2 cells - 16 hour (AID 1224885); also: nearly all actives have a fitted effect of over 50% in size
Outline: (§3)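 Cell number in HepG2 cultures estimated from NanoLuc luminescence generated by metabolic reduction of a prosubstrate by living cells. The homogeneous, nonlytic format allowed repeated reads at 0, 8, 16, 24, 32 and 40 h of compound exposure.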

[5] = qHTS RealTime-Glo MT Cell Viability Assay in HEK293 cells - 24 hour (AID 1224886); also: nearly all actives have a fitted effect of over 50% in size; also: potency is read from the fitted curve at half-maximal effect
Outline: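 Homogeneous bioluminescent viability format in HEK293 cells (600 cells/well). Following 5 h at 37 C/5% CO2, 23 nL compound was pintooled; the signal was measured repeatedly during 40 h incubation.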

[6] = qHTS RealTime-Glo MT Cell Viability Assay in HEK293 cells - 8 hour (AID 1224887); also: nearly all actives have a fitted effect of over 50% in size; also: potency is read from the fitted curve at half-maximal effect
Outline: as §1

[7] = A CellTox Green Cytotoxicity Assay to monitor cytotoxicity in HEK293 cells - 16 hour (AID 1224888); also: nearly all actives have a fitted effect of over 35% in size
Outline: as §2

[8] = qHTS RealTime-Glo MT Cell Viability Assay in HepG2 cells - 0 hour (AID 1224889); also: nearly all actives have a fitted effect of over 50% in size
Outline: as §3

[9] = qHTS assay to identify small molecule antagonists of the estrogen receptor alpha (ER-alpha) signaling pathway using the BG1 cell line in the presence of 0.1 nM 17-beta-estradiol - cell viability counter screen (AID 1259241); also: nearly all actives have a fitted effect of over 40% in size
Outline: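 Cytotoxicity counter-screen: live-cell protease activity measured by fluorescence (30 min reagent step) in the same wells. Cells were VM7Luc4E2 with endogenous ER-alpha and ERE-driven luciferase, treated 22 hr at 37C alongside 0.1 nM 17beta-estradiol final.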

[10] = qHTS assay to identify small molecule antagonists of the androgen receptor (AR) signaling pathway using the MDA cell line in the presence of 0.5 nM R1881 - cell viability counter screen (AID 1259242); also: nearly all actives have a fitted effect of over 45% in size
Outline: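 Human breast carcinoma MDA-kb2 cells, cultured without CO2, receive compounds alongside 0.5 nM (final) R1881 agonist. After 16 hr at 37C, viability is taken as live-cell protease signal.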

[11] = target: Estrogen receptor (Homo sapiens) (UniProt P03372); assay: qHTS assay to identify small molecule antagonists of the estrogen receptor alpha (ER-alpha) signaling pathway using the BG1 cell line in the presence of 0.1 nM 17-beta-estradiol (AID 1259244); also: nearly all actives have a fitted effect of over 50% in size
Outline: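 Seeding of stripped-serum-adapted VM7Luc4E2 cells, 24 h attachment, compound transfer, then 0.1 nM final 17beta-estradiol; after 22 h incubation, ONE-Glo reagent and luminescence reading.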

[12] = qHTS assay to identify small molecule phospholipidosis (PLD) inducers (AID 1259344; active = well fitted curve in the direction sought with a large enough effect; an effect the other way counts as inactive or inconclusive)
Outline: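 Cells (HepG2, 900 per well) attach for 4 h, receive LipidTOX Red and compound together, incubate 24 h at 37 C, are fixed 30 min with paraformaldehyde/Hoechst, then imaged at one site per well.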

[13] = qHTS assay to identify small molecule agonists of the sonic hedgehog signaling (Shh) pathway - cell viability counter screen (AID 1259366); also: nearly all actives have a fitted effect of over 50% in size; also: potency is read from the fitted curve at half-maximal effect
Outline: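 Cytotoxicity counter screen: CellTiter-Fluor reagent added after 23 h compound exposure, then 1 h at 37C and fluorescence read. Cells were 3T3 Gli1-Luc, seeded 2,000 per well and dosed 4 h post-plating.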

[14] = qHTS assay to identify small molecule antagonists of the sonic hedgehog signaling (Shh) pathway - cell viability counter screen (AID 1259367); also: nearly all actives have a fitted effect of over 55% in size
Outline: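 Cytotoxicity was assessed in parallel with Shh reporter activity by measuring live-cell protease fluorescence (CellTiter-Fluor) in NIH/3T3 cells stably carrying Gli1-Luc, treated with compound under conditioned medium stimulation for 23 hr plus 1 hr reagent incubation.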

[15] = A CellTox Green Cytotoxicity Assay to monitor cytotoxicity in HepG2 cells - 0 hour (AID 1224882); also: nearly all actives have a fitted effect of over 35% in size
Outline: (§4)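 Fluorescent DNA-binding dye, 600 HepG2 cells/well, 5 h preincubation then compound in DMSO; same plates read at 0–40 h, 37 C.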

[16] = A CellTox Green Cytotoxicity Assay to monitor cytotoxicity in HepG2 cells - 8 hour (AID 1224890); also: nearly all actives have a fitted effect of over 45% in size
Outline: as §4

[17] = qHTS assay to identify small molecule HDAC inhibitors (AID 1259364);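 also: wild-type HCT-116 cells with endogenous class I/II HDAC activity; top concentration of the series differs between compounds; nearly all actives have a fitted effect of over 45% in size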
Outline: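 After a 2 hr compound incubation (37C, 5% CO2), HCT-116 cells seeded at 1,500/well the day before received HDAC-Glo reagent; signal read as luminescence after 30 min at room temperature.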

[18] = qHTS assay to identify small molecule HDAC inhibitors - cell viability counter screen (AID 1259365)
Outline: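 CellTiter-Glo luminescence (30 min, room temperature) reported viability after a 2 h compound exposure at 37 C. Cells: wild-type HCT-116, 1,500 per well, seeded the night before.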

[19] = A CellTox Green Cytotoxicity Assay to monitor cytotoxicity in HepG2 cells - 32 hour (AID 1224883); also: nearly all actives have a fitted effect of over 50% in size
Outline: as §4

Chain of Estrogen receptor (Homo sapiens) (P03372 whole entry, looked up): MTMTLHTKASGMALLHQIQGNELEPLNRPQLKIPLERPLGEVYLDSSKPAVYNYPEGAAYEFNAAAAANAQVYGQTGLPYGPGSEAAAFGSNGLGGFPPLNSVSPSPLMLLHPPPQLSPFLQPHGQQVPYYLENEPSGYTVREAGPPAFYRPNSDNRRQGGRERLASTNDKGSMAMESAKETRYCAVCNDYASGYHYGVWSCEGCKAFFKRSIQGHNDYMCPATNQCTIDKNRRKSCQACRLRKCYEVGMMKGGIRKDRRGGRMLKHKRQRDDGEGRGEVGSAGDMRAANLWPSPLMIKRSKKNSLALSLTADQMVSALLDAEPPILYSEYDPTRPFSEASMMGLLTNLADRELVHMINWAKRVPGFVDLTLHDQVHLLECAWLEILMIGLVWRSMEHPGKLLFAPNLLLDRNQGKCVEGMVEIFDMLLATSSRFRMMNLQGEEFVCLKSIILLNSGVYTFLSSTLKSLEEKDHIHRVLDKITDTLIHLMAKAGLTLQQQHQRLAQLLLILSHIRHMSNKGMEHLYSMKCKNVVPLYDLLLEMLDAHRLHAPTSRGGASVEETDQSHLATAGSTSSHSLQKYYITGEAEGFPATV

| SMILES | outcome [1] | Potency [2] | Potency [3] | outcome [4] | Potency [5] | Potency [6] | Potency [7] | Potency [8] | outcome [9] | outcome [10] | outcome [11] | Potency [12] | Potency [13] | outcome [14] | Potency [15] | Potency [16] | Potency [17] | outcome [18] | Potency [19] |
| --- | --- | --- | --- | --- | --- | --- | --- | --- | --- | --- | --- | --- | --- | --- | --- | --- | --- | --- | --- |
| CCCCCCCCCCCCCCCCCCOCC(O)CO (stereo not given) | inactive | inactive | inactive | inactive | inactive | inactive | inactive | inactive | inactive | inactive | inactive | inactive | inactive | inactive | – | – | – | – | – |
| CCCCCCCCCCCl | inactive | inactive | inactive | – | inactive | inactive | inactive | inactive | inactive | inactive | inactive | – | inactive | inactive | inactive | inactive | inactive | inactive | – |
| NC(=O)CCCCC1CCSS1 (stereo not given) | inactive | inactive | inactive | inactive | inactive | inactive | inactive | inactive | inactive | inactive | inactive | inactive | inactive | inactive | – | – | inactive | inactive | inactive |
| Cc1onc(-c2ccccc2)c1-c1ccc(S(N)(=O)=O)cc1 | inactive | inactive | inactive | inactive | – | – | inactive | inactive | inactive | inactive | – | inactive | – | inactive | inactive | inactive | inactive | inactive | – |
| NC(=O)Nc1nc2ccccc2[nH]1 | inactive | – | inactive | inactive | inactive | – | – | inactive | inactive | inactive | inactive | – | inactive | inactive | inactive | inactive | inactive | inactive | inactive |
| CN(C)C(=O)C(CCN1CCC(O)(c2ccc(Cl)cc2)CC1)(c1ccccc1)c1ccccc1 | inactive | – | inactive | – | 9.52 µM (active) | 12 µM (active) | inactive | inactive | – | – | – | – | 16.8 µM (active) | – | – | – | inactive | inactive | – |
